Screens from PubChem.
DT40 TDP1 no CPT = qHTS for Inhibitors of human tyrosyl-DNA phosphodiesterase 1 (TDP1): qHTS in cells in absence of CPT; DT40 Tdp1-/- hTDP1 cells, no CPT, ATP luminescence, 48 h; Potency, µM (titrated, usually from 46.2 µM), most hits filed as inhibitors; 420,000 tested, 15% active; further: nearly all actives have a fitted effect of over 55% in size
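Seeded 400 DT40-hTDP1 cells/well (vehicle DMSO, no 20 nM CPT); pinned compounds; ≥48 hr at 37 °C; CellTiter-Glo luminescence as viability measure.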
IL-1B inflam inh = inhibitors of inflammasome signaling (IL-1 beta secretion); activity change, % at 57.5 µM; 360,000 tested, 4.7% active; THP-1 LPS/ATP IL-1B secretion, AlphaLISA, 16 h; hits give low values; in the data active means activity change below about -50%; inconclusive means mostly about -30% to -49%
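THP-1 cells pretreated 1 hr with compounds (up to 57.5 uM final), then stimulated with LPS (250 ng/mL final) plus ATP (1.25 mM final); secreted IL-1B measured by AlphaLISA after 16 hr, decreased signal indicating inhibition.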
VP16 counter = Gal4-VP16 reporter inhibition counter-screen. Drosophila S2 Gal4-VP16 UAS-luciferase, luminescence, 20 h. Potency, µM (series often up to 53.6 µM), hits mostly inhibitors. 310,000 tested, 3.5% active;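 further: Gal4-VP16 expression switched on by copper sulfate through the metallothionein promoter; nearly all actives have a fitted effect of over 50% in size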
RORgamma inh = inhibitors of mouse ROR gamma transcriptional activity. P51450. Drosophila S2 Gal4-RORgamma UAS-luciferase reporter, 20 h. Potency, µM (highest dose often 53.6 µM), hits mostly inhibitors. 310,000 tested, 5.4% active. AID 2551; further: nearly all actives have a fitted effect of over 60% in size
Target sequence (P51450 whole entry, looked up, the tested form may be a part): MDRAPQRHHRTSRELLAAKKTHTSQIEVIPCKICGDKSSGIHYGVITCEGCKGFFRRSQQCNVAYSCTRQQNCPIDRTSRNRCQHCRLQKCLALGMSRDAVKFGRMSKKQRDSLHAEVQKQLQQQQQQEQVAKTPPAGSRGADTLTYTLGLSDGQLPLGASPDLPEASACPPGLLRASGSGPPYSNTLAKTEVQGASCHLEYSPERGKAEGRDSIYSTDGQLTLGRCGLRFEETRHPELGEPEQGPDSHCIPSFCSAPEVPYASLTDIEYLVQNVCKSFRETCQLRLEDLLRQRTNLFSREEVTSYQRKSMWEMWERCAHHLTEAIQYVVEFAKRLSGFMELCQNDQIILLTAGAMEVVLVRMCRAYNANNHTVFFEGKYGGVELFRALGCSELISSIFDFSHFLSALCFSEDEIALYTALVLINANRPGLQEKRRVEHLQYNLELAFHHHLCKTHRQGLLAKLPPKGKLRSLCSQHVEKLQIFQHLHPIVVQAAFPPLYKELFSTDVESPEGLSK
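Drosophila S2 cells stably expressing Gal4-DBD/mouse RORγ fusion under metallothionein promoter plus UAS-luciferase; compound 1 h, then 700 uM CuSO4 induction for 20 h at ambient temperature; inhibition read as reduced luminescence.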
ELG1 DNA repair = ELG1-dependent DNA repair inhibition. HEK293T ELG1-luciferase reporter, luminescence, 16 h; DNA damage induced by 5-fluorouridine. Potency, µM (highest dose often 46.1 µM), most hits filed as inhibitors. 330,000 tested, 2.3% active. AID 504467; further: nearly all actives have a fitted effect of over 55% in size
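5-Fluorouridine DNA damage + compound/DMSO, 2,000 cells/well, 16 h, 37 °C/5% CO2. ONE-Glo, 30 min RT, luminescence. Readout = decrease in reporter signal.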
DT40 TDP1 CPT = DT40-hTDP1 cell growth loss with CPT | chicken DT40 Tdp1-/-;hTDP1 cells + 20 nM CPT, ATP luminescence, 48 h | Potency, µM (series often up to 46.2 µM), hits mostly inhibitors | 420,000 tested, 12% active | AID 686979; further: nearly all actives have a fitted effect of over 55% in size
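Chicken DT40 Tdp1-/- cells complemented with human TDP1, 400 cells/well, exposed to compounds plus 20 nM camptothecin for at least 48 h at 37 C; viability read as ATP content by CellTiter-Glo luminescence.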
Each line names hits and unclear results; the compound was inactive in the other large screens. Only some compounds are listed: those with a hit (about 21% of all), similar ones and a draw of the others. Unless noted, the call rests on the fitted dose curve; in most records, active means well fitted curve in the direction sought with a large enough effect; inconclusive means small, poorly fitted or top-dose-only effect, or another doubt; inactive means no such curve, though single readings can be large; an effect the other way counts as inactive or inconclusive.

Cc1nnc(NC(=O)c2cc(-c3ccncc3)nc3c(C)cccc23)s1	ELG1 DNA repair inconclusive
CC(=O)N1c2ccc(S(=O)(=O)NCc3ccc(Cl)cc3)cc2CC1C (stereo not drawn)	DT40 TDP1 no CPT 23µM, DT40 TDP1 CPT inconclusive (no result: IL-1B inflam inh, VP16 counter, RORgamma inh, ELG1 DNA repair)
O=C(COc1ccccc1)Nc1cccc(-c2nc3ccccc3[nH]2)c1	DT40 TDP1 no CPT 23.1µM, IL-1B inflam inh -100.7, ELG1 DNA repair inconclusive, DT40 TDP1 CPT inconclusive
Cc1cc2c(c(C)c1CCO[C@@H]1O[C@H](CO)[C@@H](O)[C@H](O)[C@H]1O)C(=O)[C@@H](C)[C@@H]2O	DT40 TDP1 no CPT 5.2µM, DT40 TDP1 CPT 2.9µM (no result: VP16 counter, RORgamma inh)
S=c1nc(-c2ccccc2)c(-c2ccccc2)n[nH]1	RORgamma inh 8.91µM
CN(C)c1ccc(S(=O)(=O)N2CCCCC2)cc1NC(=O)CN1C(=O)NC2(CCCC2)C1=O	none (no result: VP16 counter, RORgamma inh)
COc1ccccc1OCC(=O)N(Cc1ccc(N(C)C)cc1)CC1CCCO1 (stereo not drawn)	DT40 TDP1 no CPT 14.6µM, DT40 TDP1 CPT 23.1µM (no result: IL-1B inflam inh, VP16 counter, RORgamma inh, ELG1 DNA repair)
COC(=O)c1cc(=O)n(Cc2cccs2)c(=Nc2ccc(F)cc2)s1	DT40 TDP1 no CPT 21µM, VP16 counter inconclusive, RORgamma inh inconclusive, DT40 TDP1 CPT inconclusive
O=C(CCN1C(=O)/C(=C/c2ccccc2Cl)SC1=S)N1CCOCC1	DT40 TDP1 no CPT 3.7µM, IL-1B inflam inh -112, VP16 counter inconclusive, RORgamma inh 7.1µM, ELG1 DNA repair inconclusive, DT40 TDP1 CPT 5.2µM
Nc1nc(CN2CCCCCC2)nc(Nc2ccccc2)n1	none
CC1CN(C(=O)CSc2nnc(NC(=O)NC(C)(C)C)s2)CC(C)O1 (stereo not drawn)	DT40 TDP1 no CPT inconclusive (no result: VP16 counter, RORgamma inh)
CCc1ccc(N(CC)C(=O)c2ccc3c(=O)n4c(nc3c2)CCCCC4)cc1	DT40 TDP1 no CPT 16µM, DT40 TDP1 CPT inconclusive (no result: IL-1B inflam inh, VP16 counter, RORgamma inh, ELG1 DNA repair)
O=Cc1ccccc1-c1cn(CN2C(=O)c3ccccc3C2=O)nn1	none
O=C(CCN1C(=O)/C(=C/c2ccccc2Cl)SC1=S)N1CCCC1	DT40 TDP1 no CPT 6.5µM, IL-1B inflam inh -64, RORgamma inh 8.9µM, ELG1 DNA repair inconclusive, DT40 TDP1 CPT 9.2µM
CC[n+]1ccnc2ccccc21	DT40 TDP1 no CPT 2.8µM, DT40 TDP1 CPT 2.2µM (no result: IL-1B inflam inh, VP16 counter, RORgamma inh, ELG1 DNA repair)
CCOC(=O)c1ccc(N=c2sc(C(=O)OC)cc(=O)n2C2CC2)cc1	none
COc1ccc(CNCCc2ccc(Cl)cc2)cc1OCc1ccccc1	DT40 TDP1 no CPT 4.6µM, IL-1B inflam inh -96, RORgamma inh inconclusive, ELG1 DNA repair 15µM, DT40 TDP1 CPT 6.5µM
COc1ccc(N2CC(NC(=O)c3c(F)cccc3Cl)CC2=O)cc1OC (stereo not drawn)	none (no result: IL-1B inflam inh, VP16 counter, RORgamma inh, ELG1 DNA repair)
COC(=O)c1cccc(CN2C(=O)C(C)Oc3ccc(C)cc32)c1 (stereo not drawn)	DT40 TDP1 no CPT 20.6µM, DT40 TDP1 CPT 20.6µM (no result: VP16 counter, RORgamma inh, ELG1 DNA repair)
Cc1ccc(N(Cc2cc3ccc(C)cc3[nH]c2=O)C(=O)c2cccs2)cc1	none
O=C(CSc1nnc(CNc2ccc(F)cc2)n1CC1CCCO1)N1CCOCC1 (stereo not drawn)	none
Cc1ccc(-c2noc(CC(=O)c3ccc([N+](=O)[O-])cc3)n2)cc1	DT40 TDP1 no CPT inconclusive, DT40 TDP1 CPT inconclusive (no result: VP16 counter, RORgamma inh, ELG1 DNA repair)
CCc1nnc(NC(=O)C(=O)c2cc(C)n(-c3ccccc3)c2C)s1	none (no result: IL-1B inflam inh, VP16 counter, RORgamma inh, ELG1 DNA repair)
Cc1cc(NC(=S)NC(=O)c2ccccc2)ccc1-c1cc2ccccc2oc1=O	DT40 TDP1 no CPT 2.9µM, RORgamma inh 0.4µM, ELG1 DNA repair inconclusive, DT40 TDP1 CPT 3.3µM
Cc1cc(C)cc(-n2ccn(Cc3ccc(F)cc3)c(=O)c2=O)c1	none (no result: IL-1B inflam inh, VP16 counter, RORgamma inh, ELG1 DNA repair)
CCCCCCn1cc(C(=O)O)c(=O)c2ccccc21	none
